Experimental data: the supplement of paper PMC12282887
± gives the standard deviation of the averaged measurements.

Assays:
Assay in all cases: promoter activity interaction Z-score (Lux/OD deviation from empty-vector control); higher = stronger promoter induction by the compound
[1] = tested on: E. coli BW25113 acrABp lux reporter
Method in brief: (§1)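 Every compound was given at four 1:2 dilutions, in biological duplicates, to E. coli BW25113 carrying low-copy luxCDABE promoter reporters in wild-type or single-gene deletion backgrounds. Growth in 40 µl LB Lennox in 384-well plates at 37°C was followed by OD600 and luminescence readings every 30 min for 12 h, integrated over 0–8 h for wild type and 1–9 h for deletion strains, with wells below 10% of the median growth value excluded. Scores are Z-transformed residuals of growth-normalised luminescence fitted against a control.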

[2] = tested on: E. coli BW25113 micFp lux reporter
Method in brief: as §1

[3] = tested on: E. coli BW25113 ompFp lux reporter
Method in brief: as §1

[4] = tested on: E. coli BW25113 robp lux reporter
Method in brief: as §1

[5] = tested on: E. coli BW25113 soxSp lux reporter
Method in brief: as §1

[6] = tested on: E. coli BW25113 tolCp lux reporter
Method in brief: as §1

[7] = 1 µg/ml, genetic background: wild type
[8] = 1 µg/ml, genetic background: ΔmarA
[9] = 1 µg/ml, genetic background: Δrob
[10] = 1 µg/ml, genetic background: ΔsoxS
[11] = 2.1 µg/ml, genetic background: wild type
[12] = 2.1 µg/ml, genetic background: ΔmarA
[13] = 2.1 µg/ml, genetic background: Δrob
[14] = 2.1 µg/ml, genetic background: ΔsoxS
[15] = 4.1 µg/ml, genetic background: wild type
[16] = 4.1 µg/ml, genetic background: ΔmarA
[17] = 4.1 µg/ml, genetic background: Δrob
[18] = 4.1 µg/ml, genetic background: ΔsoxS
[19] = 8.2 µg/ml, genetic background: wild type

In the case of `CO[C@H]1/C=C/O[C@@]2(C)Oc3c(C)c(O)c4c(O)c(c(/C=N/N5CCN(C)CC5)c(O)c4c3C2=O)NC(=O)/C(C)=C\C=C\[C@H](C)[C@H](O)[C@@H](C)[C@@H](O)[C@@H](C)[C@H](OC(C)=O)[C@@H]1C` [Rifampicin], the “promoter activity interaction Z-score” value [1, 7] is reported as -0.791 ± 0.2, the “promoter activity interaction Z-score” value [1, 8] is reported as -0.655 ± 0.13 and the “promoter activity interaction Z-score” value [1, 9] is reported as -0.627 ± 0.021. The “promoter activity interaction Z-score” value [1, 10] was -0.932 ± 0.2, the “promoter activity interaction Z-score” value [1, 11] was -0.695 ± 0.1 and the “promoter activity interaction Z-score” value [1, 12] was -0.516 ± 0.29. The “promoter activity interaction Z-score” value [1, 13] was -0.838 ± 0.088, the “promoter activity interaction Z-score” value [1, 14] was -0.731 ± 0.3 and the “promoter activity interaction Z-score” value [1, 15] was -0.811 ± 0.28. For the same molecule, the “promoter activity interaction Z-score” value [1, 16] was -0.168 ± 0.19, the “promoter activity interaction Z-score” value [1, 17] was -1.06 ± 0.08 and the “promoter activity interaction Z-score” value [1, 18] was -1.31 ± 0.3. For the same molecule, the “promoter activity interaction Z-score” value [2, 7] was -0.224 ± 0.14, the “promoter activity interaction Z-score” value [2, 8] was -0.444 ± 0.16 and the “promoter activity interaction Z-score” value [2, 9] was -0.287 ± 0.055. For the same molecule, the “promoter activity interaction Z-score” value [2, 10] was -0.476 ± 0.024, the “promoter activity interaction Z-score” value [2, 11] was -0.39 ± 0.23 and the “promoter activity interaction Z-score” value [2, 12] was -0.505 ± 0.12. The “promoter activity interaction Z-score” value [2, 13] was -0.336 ± 0.076, the “promoter activity interaction Z-score” value [2, 14] was -0.31 ± 0.041 and the “promoter activity interaction Z-score” value [2, 15] was -0.432 ± 0.21. The “promoter activity interaction Z-score” value [2, 16] was -0.471 ± 0.047, the “promoter activity interaction Z-score” value [2, 17] was -0.229 ± 0.029 and the “promoter activity interaction Z-score” value [2, 18] was -0.507 ± 0.018. For the same molecule, the “promoter activity interaction Z-score” value [2, 19] was -0.505 ± 0.31, the “promoter activity interaction Z-score” value [3, 7] was -0.966 ± 0.35 and the “promoter activity interaction Z-score” value [3, 8] was -1.53 ± 0.33. For the same molecule, the “promoter activity interaction Z-score” value [3, 9] was -1.43 ± 0.2, the “promoter activity interaction Z-score” value [3, 10] was -1.07 ± 0.04 and the “promoter activity interaction Z-score” value [3, 11] was -1.06 ± 0.5. For the same molecule, the “promoter activity interaction Z-score” value [3, 12] was -2.11 ± 0.12, the “promoter activity interaction Z-score” value [3, 13] was -1.62 ± 0.39 and the “promoter activity interaction Z-score” value [3, 14] was -0.784 ± 0.23. The “promoter activity interaction Z-score” value [3, 15] was -2.01 ± 0.86, the “promoter activity interaction Z-score” value [3, 16] was -2.895 ± 0.0098 and the “promoter activity interaction Z-score” value [3, 17] was -2.58 ± 0.26. The “promoter activity interaction Z-score” value [3, 18] was -1.59 ± 0.43, the “promoter activity interaction Z-score” value [4, 7] was -0.184 ± 0.35 and the “promoter activity interaction Z-score” value [4, 8] was -0.802 ± 0.3. The “promoter activity interaction Z-score” value [4, 9] was -0.501 ± 0.085, the “promoter activity interaction Z-score” value [4, 10] was -0.537 ± 0.55 and the “promoter activity interaction Z-score” value [4, 11] was 0.236 ± 0.31. For the same molecule, the “promoter activity interaction Z-score” value [4, 12] was -0.639 ± 0.41, the “promoter activity interaction Z-score” value [4, 13] was -0.575 ± 0.22 and the “promoter activity interaction Z-score” value [4, 14] was -0.311 ± 0.2. The “promoter activity interaction Z-score” value [4, 15] was -0.918 ± 0.011, the “promoter activity interaction Z-score” value [4, 16] was -0.833 ± 0.44 and the “promoter activity interaction Z-score” value [4, 17] was -0.434 ± 0.68. The “promoter activity interaction Z-score” value [4, 18] was -1.71 ± 0.29, the “promoter activity interaction Z-score” value [5, 7] was -0.47 ± 0.0069 and the “promoter activity interaction Z-score” value [5, 8] was -0.3407 ± 0.0028. For the same molecule, the “promoter activity interaction Z-score” value [5, 9] was -0.44 ± 0.088, the “promoter activity interaction Z-score” value [5, 10] was -1.04 ± 0.46 and the “promoter activity interaction Z-score” value [5, 11] was -0.551 ± 0.01. For the same molecule, the “promoter activity interaction Z-score” value [5, 12] was -0.657 ± 0.0084, the “promoter activity interaction Z-score” value [5, 13] was -0.53 ± 0.048 and the “promoter activity interaction Z-score” value [5, 14] was -1.11 ± 0.17. For the same molecule, the “promoter activity interaction Z-score” value [5, 15] was -0.866 ± 0.076, the “promoter activity interaction Z-score” value [5, 16] was -0.906 ± 0.027 and the “promoter activity interaction Z-score” value [5, 17] was -0.982 ± 0.24. The “promoter activity interaction Z-score” value [5, 18] was -1.51 ± 0.17, the “promoter activity interaction Z-score” value [5, 19] was -0.811 ± 0.051 and the “promoter activity interaction Z-score” value [6, 7] was -0.736 ± 0.25. The “promoter activity interaction Z-score” value [6, 8] was -0.931 ± 0.48, the “promoter activity interaction Z-score” value [6, 9] was -0.816 ± 0.4 and the “promoter activity interaction Z-score” value [6, 10] was -1.26 ± 0.3. The “promoter activity interaction Z-score” value [6, 11] was -0.703 ± 0.32, the “promoter activity interaction Z-score” value [6, 12] was -1.19 ± 0.18 and the “promoter activity interaction Z-score” value [6, 13] was -0.827 ± 0.14. The “promoter activity interaction Z-score” value [6, 14] was -0.674 ± 0.63, the “promoter activity interaction Z-score” value [6, 15] was -0.555 ± 0.72 and the “promoter activity interaction Z-score” value [6, 16] was -0.65 ± 0.61. The “promoter activity interaction Z-score” value [6, 17] was -1.152 ± 0.0016, the “promoter activity interaction Z-score” value [6, 18] was -0.717 ± 0.57 and the “promoter activity interaction Z-score” value [6, 19] was 0.0561 ± 0.59.
